Assay results taken from the supplement of paper PMC11732987, “Enantioselective OTUD7B fragment discovery through chemoproteomics screening and high-throughput optimisation” (Communications Chemistry, 2025).

Legend:
Test in all cases: log2 ratio of Biotin-Ahx-Ub-VS probe labelling (fragment/DMSO); higher = less target engagement (more negative = stronger competition), active = hit call of the paper (q ≤ 0.05, log2 ratio ≤ -1)
Conditions in all cases: compound concentration: 200 uM; treatment time: 3 h
USP19 = biological target: T1, USP19 (UniProt O94966)
T1 sequence (whole entry): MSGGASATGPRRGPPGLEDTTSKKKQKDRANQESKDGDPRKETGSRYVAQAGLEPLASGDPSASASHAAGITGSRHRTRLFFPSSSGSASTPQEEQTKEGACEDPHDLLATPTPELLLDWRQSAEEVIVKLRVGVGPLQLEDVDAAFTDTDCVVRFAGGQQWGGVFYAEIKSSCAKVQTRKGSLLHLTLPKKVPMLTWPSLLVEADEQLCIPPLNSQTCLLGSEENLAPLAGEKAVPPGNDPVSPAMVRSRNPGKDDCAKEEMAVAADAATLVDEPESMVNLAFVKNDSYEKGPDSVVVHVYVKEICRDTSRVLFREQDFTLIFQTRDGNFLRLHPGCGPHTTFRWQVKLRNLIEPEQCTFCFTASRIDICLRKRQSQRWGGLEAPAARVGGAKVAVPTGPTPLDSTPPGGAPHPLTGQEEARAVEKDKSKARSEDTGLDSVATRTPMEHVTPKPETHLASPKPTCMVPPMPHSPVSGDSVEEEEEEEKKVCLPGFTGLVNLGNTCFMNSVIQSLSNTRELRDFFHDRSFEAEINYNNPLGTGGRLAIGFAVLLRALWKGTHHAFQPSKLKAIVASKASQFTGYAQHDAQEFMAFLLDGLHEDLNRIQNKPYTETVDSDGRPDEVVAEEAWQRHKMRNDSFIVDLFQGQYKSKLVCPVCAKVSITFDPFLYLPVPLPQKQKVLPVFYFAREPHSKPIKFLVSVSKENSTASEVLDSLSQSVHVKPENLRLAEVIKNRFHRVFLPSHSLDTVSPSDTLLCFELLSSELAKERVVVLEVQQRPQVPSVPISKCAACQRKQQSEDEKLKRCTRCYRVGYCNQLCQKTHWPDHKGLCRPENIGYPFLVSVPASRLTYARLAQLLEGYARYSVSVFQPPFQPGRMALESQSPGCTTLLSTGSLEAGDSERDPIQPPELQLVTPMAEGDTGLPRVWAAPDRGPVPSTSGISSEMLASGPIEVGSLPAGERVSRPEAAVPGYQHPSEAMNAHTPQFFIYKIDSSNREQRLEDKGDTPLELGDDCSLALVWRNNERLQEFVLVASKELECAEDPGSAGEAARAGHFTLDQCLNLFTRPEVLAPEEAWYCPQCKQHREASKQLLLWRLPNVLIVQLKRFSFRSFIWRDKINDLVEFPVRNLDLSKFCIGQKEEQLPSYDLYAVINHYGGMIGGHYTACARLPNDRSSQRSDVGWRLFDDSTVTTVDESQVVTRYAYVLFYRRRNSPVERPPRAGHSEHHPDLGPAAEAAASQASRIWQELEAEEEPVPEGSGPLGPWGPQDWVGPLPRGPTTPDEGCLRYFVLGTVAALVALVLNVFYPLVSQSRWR
In short: (§1)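 HEK293T lysate (495 µg per sample, in Tris/CHAPS/IGEPAL buffer with protease inhibitors) was treated in triplicate with fragment at 200 µM or with DMSO for 3 h. It was then treated with Biotin-Ahx-Ub-VS (0.5 µM final) for 1 h. Labelled DUBs were NeutrAvidin-enriched, digested with LysC and trypsin, and run by diaPASEF LC-MS/MS. Spectronaut label-free quantities were global-median-normalised. Values are average log2 ratios fragment/DMSO by unpaired t-test, using proteins with ≥2 unique peptides.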

USP22 = biological target: T2, USP22 (UniProt Q9UPT9)
T2 sequence (whole entry): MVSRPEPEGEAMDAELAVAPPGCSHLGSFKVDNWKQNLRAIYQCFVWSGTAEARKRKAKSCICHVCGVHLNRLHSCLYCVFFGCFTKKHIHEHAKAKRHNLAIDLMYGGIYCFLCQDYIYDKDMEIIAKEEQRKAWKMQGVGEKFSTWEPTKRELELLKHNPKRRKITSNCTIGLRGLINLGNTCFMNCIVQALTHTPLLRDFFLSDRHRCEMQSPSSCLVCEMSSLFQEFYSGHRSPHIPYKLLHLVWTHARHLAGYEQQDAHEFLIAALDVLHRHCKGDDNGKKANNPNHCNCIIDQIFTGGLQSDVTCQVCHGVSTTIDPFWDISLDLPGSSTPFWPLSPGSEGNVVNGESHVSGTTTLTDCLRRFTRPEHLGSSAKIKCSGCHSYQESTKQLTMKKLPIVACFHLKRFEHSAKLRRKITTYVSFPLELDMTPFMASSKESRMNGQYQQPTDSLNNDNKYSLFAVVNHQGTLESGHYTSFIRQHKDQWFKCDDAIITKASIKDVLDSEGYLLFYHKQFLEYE
In short: as §1

USP24 = USP24 (UniProt Q9UPU5)
USP24, sequence (Q9UPU5 whole entry): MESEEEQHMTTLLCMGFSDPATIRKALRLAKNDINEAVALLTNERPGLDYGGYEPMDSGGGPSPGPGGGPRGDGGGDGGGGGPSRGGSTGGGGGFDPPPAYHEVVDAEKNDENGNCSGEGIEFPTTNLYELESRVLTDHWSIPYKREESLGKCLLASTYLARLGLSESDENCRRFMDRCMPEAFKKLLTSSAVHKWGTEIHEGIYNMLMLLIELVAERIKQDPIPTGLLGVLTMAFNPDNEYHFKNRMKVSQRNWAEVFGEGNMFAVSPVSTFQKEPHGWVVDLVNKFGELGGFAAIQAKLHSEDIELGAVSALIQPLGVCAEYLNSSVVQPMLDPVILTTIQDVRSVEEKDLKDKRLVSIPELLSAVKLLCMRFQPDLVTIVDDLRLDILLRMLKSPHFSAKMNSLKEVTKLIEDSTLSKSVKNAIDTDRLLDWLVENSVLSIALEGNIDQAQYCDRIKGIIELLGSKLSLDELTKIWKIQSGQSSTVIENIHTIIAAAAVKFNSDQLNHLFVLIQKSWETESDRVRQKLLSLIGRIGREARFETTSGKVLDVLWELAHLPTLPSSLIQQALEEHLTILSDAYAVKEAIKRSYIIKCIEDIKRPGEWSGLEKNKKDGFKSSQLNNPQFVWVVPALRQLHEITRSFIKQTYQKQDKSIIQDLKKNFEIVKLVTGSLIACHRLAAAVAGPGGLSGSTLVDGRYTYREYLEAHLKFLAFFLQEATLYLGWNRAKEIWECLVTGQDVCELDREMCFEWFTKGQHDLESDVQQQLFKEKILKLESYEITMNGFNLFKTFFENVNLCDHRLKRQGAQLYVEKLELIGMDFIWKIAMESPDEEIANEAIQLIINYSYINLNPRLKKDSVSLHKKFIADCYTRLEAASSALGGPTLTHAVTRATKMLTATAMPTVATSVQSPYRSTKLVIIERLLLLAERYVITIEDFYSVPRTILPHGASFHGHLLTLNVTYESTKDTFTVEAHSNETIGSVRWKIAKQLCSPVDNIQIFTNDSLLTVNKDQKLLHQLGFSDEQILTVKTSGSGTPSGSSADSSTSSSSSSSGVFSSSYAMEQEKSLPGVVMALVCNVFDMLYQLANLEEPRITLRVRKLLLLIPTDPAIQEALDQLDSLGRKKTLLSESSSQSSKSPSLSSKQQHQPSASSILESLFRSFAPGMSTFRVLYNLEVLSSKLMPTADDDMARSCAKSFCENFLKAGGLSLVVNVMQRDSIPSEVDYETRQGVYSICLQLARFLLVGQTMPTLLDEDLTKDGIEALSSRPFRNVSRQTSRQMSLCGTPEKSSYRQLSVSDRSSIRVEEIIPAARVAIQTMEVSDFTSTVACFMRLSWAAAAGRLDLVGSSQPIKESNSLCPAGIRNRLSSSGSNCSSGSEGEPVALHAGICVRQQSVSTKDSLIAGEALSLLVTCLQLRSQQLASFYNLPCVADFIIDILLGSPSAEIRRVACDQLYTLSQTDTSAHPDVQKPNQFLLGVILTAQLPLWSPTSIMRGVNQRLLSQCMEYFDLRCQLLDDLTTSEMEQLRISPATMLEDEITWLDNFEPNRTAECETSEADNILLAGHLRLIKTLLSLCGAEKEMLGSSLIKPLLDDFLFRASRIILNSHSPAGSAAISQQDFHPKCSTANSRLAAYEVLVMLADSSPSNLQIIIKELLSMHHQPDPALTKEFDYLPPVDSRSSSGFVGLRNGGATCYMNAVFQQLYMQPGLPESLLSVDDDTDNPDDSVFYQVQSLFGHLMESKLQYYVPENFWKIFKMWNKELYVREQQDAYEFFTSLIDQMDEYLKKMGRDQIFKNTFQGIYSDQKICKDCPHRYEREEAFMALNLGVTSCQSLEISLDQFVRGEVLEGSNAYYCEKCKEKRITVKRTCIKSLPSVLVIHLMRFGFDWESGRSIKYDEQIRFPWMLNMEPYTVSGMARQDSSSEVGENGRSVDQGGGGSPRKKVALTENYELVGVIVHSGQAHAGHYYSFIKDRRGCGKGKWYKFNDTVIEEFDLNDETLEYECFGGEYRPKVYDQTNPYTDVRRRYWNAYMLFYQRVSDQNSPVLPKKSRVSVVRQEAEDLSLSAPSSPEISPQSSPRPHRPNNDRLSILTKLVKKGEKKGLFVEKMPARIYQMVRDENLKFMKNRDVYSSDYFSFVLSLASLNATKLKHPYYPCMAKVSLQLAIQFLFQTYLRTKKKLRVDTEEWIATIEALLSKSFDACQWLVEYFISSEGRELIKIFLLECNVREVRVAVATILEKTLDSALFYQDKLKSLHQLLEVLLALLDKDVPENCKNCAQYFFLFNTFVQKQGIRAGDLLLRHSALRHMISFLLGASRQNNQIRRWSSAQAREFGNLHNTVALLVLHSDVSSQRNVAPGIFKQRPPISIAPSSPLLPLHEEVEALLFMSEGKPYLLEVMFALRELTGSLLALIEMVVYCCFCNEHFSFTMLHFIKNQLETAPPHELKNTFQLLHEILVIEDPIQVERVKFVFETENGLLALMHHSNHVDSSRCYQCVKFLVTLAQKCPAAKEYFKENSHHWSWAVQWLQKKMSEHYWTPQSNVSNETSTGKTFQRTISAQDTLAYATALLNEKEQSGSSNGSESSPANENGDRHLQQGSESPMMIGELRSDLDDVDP
In short: as §1

USP25 = biological target: T3, USP25 (UniProt Q9UHP3)
T3 sequence (whole entry): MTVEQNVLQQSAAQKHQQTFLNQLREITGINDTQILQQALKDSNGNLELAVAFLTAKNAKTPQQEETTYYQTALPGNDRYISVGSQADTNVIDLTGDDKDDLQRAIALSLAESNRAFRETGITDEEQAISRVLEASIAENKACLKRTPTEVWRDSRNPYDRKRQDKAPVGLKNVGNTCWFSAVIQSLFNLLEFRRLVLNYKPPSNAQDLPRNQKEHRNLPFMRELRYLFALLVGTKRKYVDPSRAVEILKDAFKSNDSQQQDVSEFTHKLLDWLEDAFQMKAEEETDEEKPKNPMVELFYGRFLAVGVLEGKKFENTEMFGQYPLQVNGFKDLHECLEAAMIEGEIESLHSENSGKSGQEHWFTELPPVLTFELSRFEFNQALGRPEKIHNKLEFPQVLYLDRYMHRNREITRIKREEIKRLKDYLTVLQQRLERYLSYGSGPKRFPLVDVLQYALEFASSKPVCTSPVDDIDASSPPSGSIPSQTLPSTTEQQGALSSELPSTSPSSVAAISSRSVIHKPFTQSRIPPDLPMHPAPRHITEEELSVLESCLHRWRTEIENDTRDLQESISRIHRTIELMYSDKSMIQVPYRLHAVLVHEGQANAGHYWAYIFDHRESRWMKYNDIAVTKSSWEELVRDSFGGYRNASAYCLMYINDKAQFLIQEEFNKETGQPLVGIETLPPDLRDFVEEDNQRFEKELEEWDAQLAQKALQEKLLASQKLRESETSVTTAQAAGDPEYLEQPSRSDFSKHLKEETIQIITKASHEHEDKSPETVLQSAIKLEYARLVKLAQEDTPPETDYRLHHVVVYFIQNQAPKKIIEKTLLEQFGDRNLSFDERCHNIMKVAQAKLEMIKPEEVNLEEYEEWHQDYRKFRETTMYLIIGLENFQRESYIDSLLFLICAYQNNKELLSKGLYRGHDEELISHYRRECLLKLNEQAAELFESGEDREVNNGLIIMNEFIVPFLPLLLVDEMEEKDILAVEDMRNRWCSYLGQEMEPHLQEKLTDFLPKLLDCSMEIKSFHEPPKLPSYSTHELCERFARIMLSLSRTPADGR
In short: as §1

USP28 = biological target: T4, USP28 (UniProt Q96RU2)
T4 sequence (whole entry): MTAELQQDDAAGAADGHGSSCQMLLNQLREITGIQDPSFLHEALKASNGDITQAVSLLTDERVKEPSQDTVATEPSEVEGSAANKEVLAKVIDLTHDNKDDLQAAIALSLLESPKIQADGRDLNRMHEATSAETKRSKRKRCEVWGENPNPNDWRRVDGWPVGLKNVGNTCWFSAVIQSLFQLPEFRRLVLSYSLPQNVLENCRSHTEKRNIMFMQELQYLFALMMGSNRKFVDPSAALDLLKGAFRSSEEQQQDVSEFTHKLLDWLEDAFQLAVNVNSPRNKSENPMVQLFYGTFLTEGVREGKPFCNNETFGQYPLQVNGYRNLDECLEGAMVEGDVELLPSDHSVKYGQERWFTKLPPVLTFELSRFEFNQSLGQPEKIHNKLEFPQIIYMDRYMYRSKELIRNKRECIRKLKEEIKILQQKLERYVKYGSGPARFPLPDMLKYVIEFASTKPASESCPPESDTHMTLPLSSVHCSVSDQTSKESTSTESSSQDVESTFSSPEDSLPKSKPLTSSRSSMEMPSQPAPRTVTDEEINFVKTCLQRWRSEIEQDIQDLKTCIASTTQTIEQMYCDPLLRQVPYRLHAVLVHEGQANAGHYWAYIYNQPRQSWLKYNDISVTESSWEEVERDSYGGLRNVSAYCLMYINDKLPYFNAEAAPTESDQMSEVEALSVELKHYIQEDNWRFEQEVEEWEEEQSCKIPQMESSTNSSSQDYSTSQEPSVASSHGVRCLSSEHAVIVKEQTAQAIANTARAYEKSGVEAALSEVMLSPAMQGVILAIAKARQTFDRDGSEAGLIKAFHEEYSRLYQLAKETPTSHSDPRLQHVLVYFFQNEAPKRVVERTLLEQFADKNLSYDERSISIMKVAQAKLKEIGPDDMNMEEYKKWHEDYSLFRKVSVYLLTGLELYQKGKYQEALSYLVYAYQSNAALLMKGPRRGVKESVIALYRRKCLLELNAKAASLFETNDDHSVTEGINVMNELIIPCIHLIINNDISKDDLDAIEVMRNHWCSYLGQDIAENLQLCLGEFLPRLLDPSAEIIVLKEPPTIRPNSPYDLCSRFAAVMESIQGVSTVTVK
In short: as §1

Measured: log2 ratio of Biotin-Ahx-Ub-VS probe labelling

Cc1cc(Cl)ccc1NC(=O)CCl
inactive: USP19 -0.055 | USP22 -0.467 | USP24 -0.224 | USP25 -0.208 | USP28 -0.682
